The values below come from PubChem BioAssay (EPA / NIEHS).

Assay [1] can be described thus: APR_HepG2_CellCycleArrest_1hr: Apredica 1-hour HepG2 Assay for Cell Cycle Arrest (AID 2282666). Conditions: high-content imaging, actives raise or lower the signal. An outline of the steps:
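HepG2 cells exposed for 1 h to 0.39–200 uM compound (0.5% DMSO). Fixed, Hoechst-stained nuclei imaged by ArrayScan; DNA content quantified by Cell Cycle analysis; bidirectional fit against DMSO.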

Assay [2] can be described thus: APR_HepG2_CellLoss_1hr: Apredica 1-hour HepG2 Assay for Cell Loss (AID 2282668).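 Also: curves fitted both ways against DMSO so gain or loss of cells counts.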 Conditions: high-content imaging. An outline of the steps: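 HepG2 cells were treated for 1 h with compound at 0.39–200 uM, in duplicate, in 0.5% DMSO. After formaldehyde fixation, Hoechst 33342-stained nuclei were imaged on an ArrayScan to count cells. Data were fitted bidirectionally versus DMSO.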

A short description of assay [3]: APR_HepG2_MicrotubuleCSK_1hr: Apredica 1-hour HepG2 Assay for Microtubule CSK Stabilty (AID 2282669). Conditions: HepG2 microtubule cytoskeleton imaging, actives raise or lower the signal. An outline of the steps: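 HepG2 cells exposed 1 h to 0.39–200 uM compound (0.5% DMSO, duplicates), then formaldehyde-fixed, permeabilized and immunostained for alpha-tubulin with Hoechst nuclei. Imaged by ArrayScan high-content analysis; bidirectional fit versus DMSO.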

A short description of assay [4]: APR_HepG2_p53Act_1hr: Apredica 1-hour HepG2 Assay for p53 Activation (AID 2282671). The settings on record: high-content imaging, actives raise or lower the signal. In a few lines: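 HepG2 cells treated 1 h with compound at 0.39–200 uM (10 concentrations, duplicate) in 0.5% DMSO. Formaldehyde-fixed, permeabilised cells immunostained for p53 with Hoechst 33342; high-content imaging, bidirectional fit versus DMSO.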

The nature of assay [5]: APR_HepG2_MitoticArrest_1hr: Apredica 1-hour HepG2 Assay for Mitotic Arrest (AID 2282672). The settings on record: high-content imaging, actives raise or lower the signal. An outline of the steps:
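HepG2 cells exposed 1 hr to compounds at 0.39–200 uM (0.5% v/v DMSO final), then fixed in 3.7% formaldehyde and immunostained for phospho-histone H3 with Hoechst 33342. Mitotic arrest scored by automated fluorescence imaging, fitted bidirectionally versus DMSO.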

The nature of assay [6]: APR_HepG2_P-H2AX_1hr: Apredica 1-hour HepG2 Assay for H2AX Phosphorylation (AID 2282673). Conditions: high-content imaging, actives raise or lower the signal. An outline of the steps:
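HepG2 dosed 1 hr at 0.39-200 uM (0.5% DMSO final), duplicate. Fixed in 3.7% formaldehyde, Triton permeabilized, immunostained for phospho-histone H2A.x (1:200) with Hoechst 33342; ArrayScan 20x imaging, bidirectional fit vs DMSO.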

A short description of assay [7]: APR_HepG2_MitoMembPot_1hr: Apredica 1-hour HepG2 Assay for Mitochondrial Membrane Potential (AID 2282675). Conditions: imaging, actives raise or lower the signal. An outline of the steps:
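HepG2 cells dosed 1 hour with 0.39–200 uM compound in duplicate, 0.5% DMSO final. MitoTracker Red CMXRos (250 nM, 30 min) loaded before formaldehyde fixation; fluorescence quantified by high-content imaging, bidirectional fitting versus DMSO.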

Assay [8] can be described thus: APR_HepG2_CellCycleArrest_24hr: Apredica 24-hour HepG2 Assay for Cell Cycle Arrest (AID 2282905).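 Also: cell cycle arrest scored as ratio of 2N to 4N nuclear DNA content.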 Conditions: imaging, actives raise or lower the signal. An outline of the steps: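 Compounds at 0.39–200 uM (0.5% DMSO) for 24 h, then fixed and Hoechst 33342 stained. Cell-cycle analysis of nuclear DNA content by high-content imaging, fitted bidirectionally versus DMSO.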

Assay [9] is described as follows: APR_HepG2_NuclearSize_1hr: Apredica 1-hour HepG2 Assay for Nuclear Size (AID 2282670). Conditions: high-content imaging, actives raise or lower the signal. In a few lines: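 HepG2 cells dosed 1 hr with 0.39–200 uM compound (0.5% DMSO), formaldehyde-fixed, Hoechst 33342-stained and imaged at 20x; nuclear diameter from nuclear stain, fitted bidirectionally against DMSO.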

Assay [10] is described as follows: APR_HepG2_MitoMass_1hr: Apredica 1-hour HepG2 Assay for Mitochondrial Mass (AID 2282674). The settings on record: high-content imaging, actives raise or lower the signal. An outline of the steps:
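HepG2 cells dosed 1 hr with 0.39-200 uM compound (0.5% DMSO), duplicate wells. Mitochondria stained with 250 nM MitoTracker Red CMXRos for 30 min before formaldehyde fixation, imaged at 20x by ArrayScan; bidirectional fit versus DMSO.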

The structures appear in SMILES notation. Activity calls are given as the source filed them. The calls were made as follows: active = hit-call score of the fitted dose curve at least 0.9, where 1 is the maximum; inactive = score below 0.9.

For the molecule `CC(C1CC1)C(O)(Cn1cncn1)c1ccc(Cl)cc1` (centres undefined), the outcome in assay [1], in [2], in [3], in assay [4], in assay [5] and in assay [6] was inactive. The molecule was classed as inactive in [7] and in assay [8].

Take `CC(C)[C@H](C(=O)O[C@H](C#N)c1cccc(Oc2ccccc2)c1)c1ccc(Cl)cc1`: the molecule was called inactive in assay [1], in assay [2], in assay [3], in [9], in [4] and in assay [5]. Moreover, the outcome in assay [6] and in assay [8] was inactive.

On to `CCCCSP(=O)(SCCCC)SCCCC`, for which the molecule was classed as inactive in assay [1], in assay [2], in [5], in assay [6], in [7] and in [8].

Consider `CON=C(C(=O)OC)c1ccccc1CON=C(C)c1cccc(C(F)(F)F)c1`, for which the call in assay [1], in [2], in assay [3], in assay [4], in assay [5] and in [6] was inactive. Moreover, the result in assay [8] was inactive.

For `CC1=NNC(=O)N(/N=C/c2cccnc2)C1`, the molecule was called inactive in [1], in assay [2], in assay [9], in assay [5], in [10] and in assay [7]. Further, in assay [8], the result was inactive.

Usually AC50 stands for the midpoint of the concentration-response curve, whichever way the signal moves. Turning to `CC(COc1ccc(Oc2ccccc2)cc1)Oc1ccccn1` (centres undefined), the molecule was classed as inactive in assay [1], in assay [2] and in assay [5]. For the same molecule, the AC50 in assay [8] was 77 µM (active).

For `CC1(C(=O)Nc2ccc(O)c(Cl)c2Cl)CCCCC1`, the molecule was called inactive in [1], in assay [2], in [5], in assay [10] and in [8].

Consider `CCOP(=S)(Oc1cnc(C(C)(C)C)nc1)OC(C)C` (centres undefined), for which the result in assay [1], in assay [2], in [9], in assay [5] and in [7] was inactive. In addition, the concentration at half-maximal activity (AC50) in [8] was 152 µM (active).

For the molecule `CC(C)=CC1C(C(=O)OCN2C(=O)C3=C(CCCC3)C2=O)C1(C)C` (centres undefined), the result in assay [1], in [2], in assay [5], in assay [6], in [7] and in [8] was inactive.

Regarding `COP(=O)(NC(C)=O)SC` (centres undefined), the outcome in [1], in assay [2], in assay [9], in assay [5] and in [8] was inactive.

In the case of `CCOP(=S)(OCC)OC(Cl)C(Cl)(Cl)Cl` (centres undefined), the result in [1], in assay [2], in assay [3], in assay [9], in assay [5] and in assay [6] was inactive. In addition, the result in assay [10], in [7] and in assay [8] was inactive.

As to `C=C(C)[C@H]1Cc2c(ccc3c2O[C@@H]2COc4cc(OC)c(OC)cc4[C@@H]2C3=O)O1`, the outcome in assay [1], in assay [9], in assay [5], in assay [10] and in assay [7] was inactive. Besides, the AC50 is 4.74 µM (active) in assay [3] and 0.0391 µM (active) in assay [8].

With `COP(=O)(OC)SCn1c(=O)oc2cc(Cl)cnc21`, the molecule was called inactive in [1], in assay [2], in assay [3], in assay [9], in [4] and in assay [5]. For the same molecule, the outcome in [6], in assay [10] and in assay [8] was inactive.

`CCC(CC)Nc1c([N+](=O)[O-])cc(C)c(C)c1[N+](=O)[O-]`: the call in assay [1], in [2], in assay [3], in [4], in assay [5] and in assay [10] was inactive. Further, in assay [8], the molecule was classed as inactive.

With `CSC1=N[C@@](C)(c2ccccc2)C(=O)N1Nc1ccccc1`, the result in assay [1], in assay [2], in assay [3], in [4], in assay [5] and in assay [6] was inactive. For the same molecule, the outcome in assay [8] was inactive.

`S=C1NCCN1`: the call in assay [1], in [2], in [5], in [10] and in assay [8] was inactive.

With `Nc1c(Cl)cc([N+](=O)[O-])cc1Cl`, the molecule was called inactive in [1], in assay [2], in [5], in [10], in assay [7] and in assay [8].

Take `CCCSP(=O)(OCC)SCCC`: the call in assay [1], in assay [2], in assay [3], in assay [9], in assay [5] and in assay [6] was inactive. For the same molecule, in assay [8], the result was inactive.

As for `CSc1nc(NC(C)C)nc(NC(C)C)n1`, the outcome in assay [1], in assay [2], in assay [3], in assay [5] and in [8] was inactive.

Regarding `COc1cccc(C(=O)NN(C(=O)c2cc(C)cc(C)c2)C(C)(C)C)c1C`, the molecule was classed as inactive in [1], in assay [3], in assay [9], in assay [4], in assay [5] and in assay [10]. Also, the result in assay [8] was inactive.

`COc1cc(OC)nc(Sc2cccc(Cl)c2C(=O)O)n1`: the molecule was called inactive in assay [1], in assay [2], in [5] and in assay [8].

`CC[C@H](C)[C@H]1O[C@]2(C=C[C@@H]1C)C[C@@H]1C[C@@H](C/C=C(\C)[C@@H](O[C@H]3C[C@H](OC)[C@@H](O[C@H]4C[C@H](OC)[C@@H](NC)[C@H](C)O4)[C@H](C)O3)[C@@H](C)/C=C/C=C3\CO[C@@H]4[C@H](O)C(C)=C[C@@H](C(=O)O1)[C@]34O)O2`: the call in [1], in assay [5], in [7] and in assay [8] was inactive. Also, in assay [2], the AC50 was 16.5 µM (active).

Regarding `CC(C)N(C(=O)SCC(Cl)=C(Cl)Cl)C(C)C`, the molecule was called inactive in [1], in assay [2], in [5], in assay [10], in assay [7] and in [8].

With `CN(C)C(=O)Nc1cccc(C(F)(F)F)c1`, the molecule was called inactive in assay [1], in assay [2], in assay [9], in assay [4], in assay [5] and in [6]. In addition, the molecule was classed as inactive in assay [10], in assay [7] and in assay [8].

In the case of `CCCOc1nn(C(=O)NS(=O)(=O)c2ccccc2C(=O)OC)c(=O)n1C`, the molecule was classed as inactive in assay [1], in assay [3], in assay [9], in assay [4], in assay [5] and in assay [7]. Further, the call in assay [8] was inactive.

As to `CN(C)[C@@H]1C(=O)C(C(N)=O)=C(O)[C@@]2(O)C(=O)C3=C(O)c4c(O)cccc4[C@@](C)(O)[C@H]3[C@H](O)[C@@H]12`, the molecule was classed as inactive in [1], in [2], in assay [3], in assay [5], in assay [6] and in assay [8].

For `CCNc1nc(Cl)nc(NC(C)(C)C#N)n1`, the result in [1], in assay [3], in [9], in [5], in assay [10] and in [8] was inactive.

With `CCOP(=O)(SC(C)CC)N1CCSC1=O` (centres undefined), the molecule was classed as inactive in assay [1], in [2], in assay [3], in assay [5], in assay [6] and in assay [10]. Further, the result in assay [7] and in assay [8] was inactive.

For the molecule `Cc1nn(-c2cc(NS(C)(=O)=O)c(Cl)cc2Cl)c(=O)n1C(F)F`, the result in assay [1], in assay [2], in [3], in [9], in assay [5] and in [7] was inactive. Moreover, in assay [8], the outcome was inactive.

Turning to `CCC(=O)Nc1ccc(Cl)c(Cl)c1`, the molecule was called inactive in assay [1], in assay [2] and in assay [5]. Moreover, the AC50 in [8] is 79.3 µM (active).

For the molecule `N#CSCSC#N`, the molecule was classed as inactive in [1], in assay [2], in assay [3], in assay [9], in assay [5] and in [6]. Also, the outcome in [10] and in assay [8] was inactive.

Turning to `CCCCOC(=O)c1ccccc1C(=O)O`, the outcome in assay [1], in [2], in assay [3], in assay [9], in [4] and in assay [5] was inactive. The molecule was classed as inactive in [6] and in assay [8].
